The source made the active and inactive calls.
Columns and labels:
[1] = system: Plasmodium falciparum Sir2 (PF13_0152, Sir2A); test: Plasmodium falciparum Sir2A binding compounds – biochemical, small-molecule microarray, 635 nm fluorescence, primary screen (AID 1098); conditions: fluorescence 635 nm, higher = more signal;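 also: score merges spot fluorescence intensity with its signal-to-noise ratio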
[2] = probe aDKK1 binding to arrayed compounds – biochemical, biotinylated probe, 635/667 nm fluorescence, primary screen (AID 1099); conditions: small-molecule microarray, higher = more signal;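 also: score merges 667nm spot fluorescence with signal to noise across triplicate slides; reference of the scale not given here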
[3] = probe aCHRDL2 binding to arrayed compounds – biochemical, biotinylated probe, 635/667 nm fluorescence, primary screen (AID 1100); conditions: small-molecule microarray, higher = more signal
[4] = change in splice reporter luminescence, either direction, cell-based, HEK293, spliceosome inhibition project, primary screen (AID 1101); conditions: HEK293 splicing luciferase reporter, 24 h, higher = more signal, called active from +8 up or from −8 down;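 also: HEK293 cells carrying a splicing-competent luciferase reporter gene; test concentration not given here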
[5] = target: Fibroblast growth factor 10 (Homo sapiens) (UniProt O15520); test: compounds binding fibroblast growth factor 10 – biochemical, small-molecule microarray, 635 nm fluorescence, primary screen (AID 1102); conditions: FGF10 binding, fluorescence 635 nm, higher = more signal
Fibroblast growth factor 10 (Homo sapiens), sequence (O15520 whole entry, looked up): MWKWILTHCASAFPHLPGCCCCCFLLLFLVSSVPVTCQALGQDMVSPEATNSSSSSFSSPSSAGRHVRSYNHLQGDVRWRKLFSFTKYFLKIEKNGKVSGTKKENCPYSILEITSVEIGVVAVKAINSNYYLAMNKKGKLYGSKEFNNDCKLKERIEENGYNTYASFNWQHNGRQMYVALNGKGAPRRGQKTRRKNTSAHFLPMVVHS

[6] = system: glycogen synthase kinase-3 (GSK3A per assay name; protocol says GSK3B); test: compounds binding glycogen synthase kinase-3 – biochemical, small-molecule microarray, 635 nm fluorescence, GSK3A, primary screen (AID 1103); conditions: fluorescence 635 nm, higher = more signal; also: the record names both GSK3A and GSK3B
[7] = target: Epidermal growth factor receptor (Homo sapiens) (UniProt P00533); test: compounds binding epidermal growth factor receptor – biochemical, small-molecule microarray, 635 nm fluorescence, primary screen (AID 1104); conditions: EGFR binding, higher = more signal;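 also: score merges 667 nm emission intensity with spot signal to noise over triplicate slides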
Epidermal growth factor receptor (Homo sapiens), sequence (P00533 whole entry, looked up): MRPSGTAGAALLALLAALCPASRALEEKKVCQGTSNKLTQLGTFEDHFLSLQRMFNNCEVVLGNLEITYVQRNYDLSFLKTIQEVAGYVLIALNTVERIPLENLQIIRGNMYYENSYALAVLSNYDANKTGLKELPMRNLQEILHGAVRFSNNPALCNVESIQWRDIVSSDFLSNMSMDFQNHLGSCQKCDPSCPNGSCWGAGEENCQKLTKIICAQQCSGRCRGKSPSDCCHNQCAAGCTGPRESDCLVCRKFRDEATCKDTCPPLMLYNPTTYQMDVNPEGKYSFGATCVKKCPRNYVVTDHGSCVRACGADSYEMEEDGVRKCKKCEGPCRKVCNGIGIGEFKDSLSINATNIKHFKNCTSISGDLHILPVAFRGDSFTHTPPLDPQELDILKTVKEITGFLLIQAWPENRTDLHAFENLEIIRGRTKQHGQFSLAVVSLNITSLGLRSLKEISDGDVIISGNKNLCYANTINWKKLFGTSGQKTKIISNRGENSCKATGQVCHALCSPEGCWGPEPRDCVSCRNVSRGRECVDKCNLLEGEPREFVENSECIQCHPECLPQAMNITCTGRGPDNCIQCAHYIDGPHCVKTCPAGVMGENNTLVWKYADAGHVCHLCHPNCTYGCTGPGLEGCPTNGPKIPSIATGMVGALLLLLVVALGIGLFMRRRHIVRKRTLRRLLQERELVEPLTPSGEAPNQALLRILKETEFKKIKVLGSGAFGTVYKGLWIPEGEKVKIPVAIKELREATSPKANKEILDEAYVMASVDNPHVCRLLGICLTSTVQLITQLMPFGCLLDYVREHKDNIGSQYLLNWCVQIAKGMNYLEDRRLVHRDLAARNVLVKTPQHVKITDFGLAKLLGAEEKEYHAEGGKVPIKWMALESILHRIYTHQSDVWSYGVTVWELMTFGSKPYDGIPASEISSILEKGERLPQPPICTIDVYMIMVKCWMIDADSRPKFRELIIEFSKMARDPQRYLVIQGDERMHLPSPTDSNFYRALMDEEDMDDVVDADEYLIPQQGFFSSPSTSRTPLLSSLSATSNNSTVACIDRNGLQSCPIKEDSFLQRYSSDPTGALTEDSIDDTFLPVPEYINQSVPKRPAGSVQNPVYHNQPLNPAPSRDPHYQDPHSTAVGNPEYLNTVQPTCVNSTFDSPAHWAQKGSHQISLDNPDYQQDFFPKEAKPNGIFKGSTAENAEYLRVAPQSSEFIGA

[8] = target: Follistatin-related protein 3 (Homo sapiens) (UniProt O95633); test: compounds binding follistatin-related protein 3 – biochemical, small-molecule microarray, 635 nm fluorescence, primary screen (AID 1105); conditions: FSTL3 binding, higher = more signal;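 also: score merges emission near 667 nm and signal to noise per printed spot across three slides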
Follistatin-related protein 3 (Homo sapiens), sequence (O95633 whole entry, looked up): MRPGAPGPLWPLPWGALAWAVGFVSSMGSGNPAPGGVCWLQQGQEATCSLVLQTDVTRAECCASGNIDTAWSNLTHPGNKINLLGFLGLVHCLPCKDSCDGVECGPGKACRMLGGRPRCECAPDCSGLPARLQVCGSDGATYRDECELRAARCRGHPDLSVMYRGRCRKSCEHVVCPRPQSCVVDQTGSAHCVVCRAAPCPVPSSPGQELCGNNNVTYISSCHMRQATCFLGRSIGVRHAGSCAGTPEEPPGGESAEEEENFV

[9] = target: Dickkopf-related protein 1 (Homo sapiens) (UniProt O94907); test: small molecules binding DKK1 protein – biochemical, small-molecule microarray, 635 nm fluorescence scan, primary screen (AID 1106); conditions: higher = more signal;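 also: score merges emission near 667 nm with signal to noise over three replicate slides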
Dickkopf-related protein 1 (Homo sapiens), sequence (O94907 whole entry, looked up): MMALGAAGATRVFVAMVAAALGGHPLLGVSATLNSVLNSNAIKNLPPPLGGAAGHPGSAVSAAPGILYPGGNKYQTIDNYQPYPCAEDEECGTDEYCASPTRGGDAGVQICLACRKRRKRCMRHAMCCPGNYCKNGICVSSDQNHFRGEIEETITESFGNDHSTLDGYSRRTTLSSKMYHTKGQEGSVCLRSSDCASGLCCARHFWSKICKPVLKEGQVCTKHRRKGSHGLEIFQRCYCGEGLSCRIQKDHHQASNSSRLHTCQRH

[10] = system: Inhibin beta A chain (activin A); test: small molecules binding activin A – biochemical, small-molecule microarray, 635 nm fluorescence scan, primary screen (AID 1107); conditions: INHBA, higher = more signal;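 also: mouse activin A protein probed at 4.33 µg/mL on printed slides; score merges bound-protein fluorescence near 667 nm with spot signal-to-noise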

SMILES	composite z-score [1]	composite z-score [2]	composite z-score [3]	z-score [4]	composite z-score [5]	composite z-score [6]	composite z-score [7]	composite z-score [8]	composite z-score [9]	composite z-score [10]
COc1ccc([Si](C)(C)[C@@H]2[C@@H](CC(=O)N3Cc4ccccc4C[C@H]3CO)O[C@]3(C(=O)N(C)c4c(Br)cc(C)cc43)[C@H]2C)cc1	0.859	-0.0347	-0.311	-2.12 (inactive)	1.33	0.954	0.968	1.08	0.685	1.13
CC(C)(C)OC(=O)CC[C@@]1(C(N)=O)N=C(c2ccc(OCCCO)cc2)O[C@@H]1c1ccccc1	1.19	0.307	0.666	-0.0742 (inactive)	0.958	1.15	-0.467	0.0089	-0.534	0.557
CN(C)C(=O)[C@]1(Cc2ccccc2N=[N+]=[N-])N=C(c2ccc(OCCCO)cc2)O[C@@H]1c1ccccc1	1.47	0.467	0.787	-1.17 (inactive)	0.818	1.28	0.0161	0.373	-0.121	0.545
CC(C)N1C(=O)c2ccccc2[C@](C)(C(=O)NCc2ccccc2)[C@@H]1c1ccc(CO)cc1	0.758	0.234	0.849	0.0799 (inactive)	-0.44	-0.329	-0.587	-0.615	-1.16	0.288
COCC(=C=CC[C@H](O)c1ccccc1OCCO)C[C@H](O)c1cc(Cl)cc(Cl)c1O	0.588	-0.141	-0.0448	-0.705 (inactive)	1.62	0.702	-0.0335	0.897	-0.0154	0.282
O=C1O[C@H](c2ccccc2)[C@H](c2ccccc2)N2[C@H]1[C@@H](C(=O)Nc1nc3ccccc3s1)[C@]1(C(=O)Nc3ccc(C#CCCO)cc31)[C@H]2c1ccc(OCCO)cc1	1.59	-0.198	-0.144	-0.0209 (inactive)	1.33	1.31	0.468	1.14	0.379	0.408
COCCOC(=O)N1C(=O)[C@@]2(c3ccccc31)[C@H](c1ccc(O)cc1)N1[C@H](c3ccccc3)[C@H](c3ccccc3)OC(=O)[C@H]1[C@@H]2C(=O)NC[C@H](O)c1ccccc1	1.12	-0.0866	-0.0184	-1.07 (inactive)	0.12	0.191	-0.291	-0.195	-0.341	-0.202
C=CCOC(=O)[C@H]1[C@@H]2C(=O)O[C@@H](c3ccccc3)[C@@H](c3ccccc3)N2[C@@H](c2ccc(OCCOC(=O)[C@H]3C[C@H]4C(=O)N5CCC[C@H]5C(=O)N4[C@H]3c3ccc(O)cc3)cc2)[C@]12C(=O)Nc1ccc(I)cc12	2.09	1.76	1.42	-1.93 (inactive)	1.47	1.37	0.429	1.42	1.97	1.41
CCCC#C[Si](O[C@H](CC)c1cn([C@H](CO)Cc2ccccc2)nn1)(C(C)C)C(C)C	0.947	0.111	-0.467	-0.118 (inactive)	0.955	0.379	0.371	1.15	0.82	-0.253
CCOC(=O)C1=CCC(c2ccc(C)cc2)N(S(=O)(=O)c2ccc(C)cc2)C1 (stereo not given)	0.751	0.524	0.845	-0.688 (inactive)	0.129	0.301	-0.136	0.058	0.0296	1.42
Cc1ccc(S[C@]2(C(=O)NC3CC3)CC(=O)N(C3Cc4ccccc4C3)[C@@H]2c2ccc(CO)cc2)cc1	1.65	0.245	0.806	-0.983 (inactive)	-0.451	-0.15	-0.876	-0.809	-1.02	-0.139
CN1C(=O)C2C=CC(C(O)C3CCCCC3)N(Nc3ccc([N+](=O)[O-])cc3[N+](=O)[O-])C2C1=O (stereo not given)	0.912	0.778	0.906	1.84 (inactive)	0.911	0.323	0.374	1.29	-0.33	0.738
C=C(COC)/C(=C/C[C@@H](OC(C)=O)c1ccc(OCCO)cc1)c1cc(C(=O)OC)ccc1OC	1.22	0.455	-0.103	0.585 (inactive)	1.54	0.794	0.265	1.27	0.43	0.884
Cc1ccc(C(C)CC(O)C2C=CC3C(=O)N(c4ccccc4)C(=O)C3N2Nc2ccc([N+](=O)[O-])cc2)o1 (stereo not given)	0.883	-0.199	0.904	0.907 (inactive)	0.938	1.27	0.152	0.904	0.0201	0.77
CC(C)C[C@@H]1NC(=O)[C@H]2C[C@@H](C(=O)NCCCCCCN(C)C)[C@@H](c3ccc(O)cc3)N2C1=O	1.44	0.158	-0.0008	0.561 (inactive)	1.2	1.32	0.653	1.13	1.4	1.12
C=CCOC(=O)[C@H]1[C@@H]2C(=O)O[C@@H](c3ccccc3)[C@@H](c3ccccc3)N2[C@@H](c2ccc(OCCOC(=O)[C@@H]3C[C@@H]4C(=O)N[C@@H](CCCC[N+](C)(C)C)C(=O)N4[C@@H]3c3ccc(O)cc3)cc2)[C@]12C(=O)Nc1ccccc12	1.05	0.415	-0.372	-0.794 (inactive)	0.805	1.3	0.383	1.24	0.716	-0.0117
COC(=O)[C@@]1(Cc2ccc(OC)cc2)[C@H]2c3cc(C(=O)N4CCCC4)n(Cc4ccsc4Br)c3C[C@H]2CN1C(=O)c1ccccc1	0.824	0.597	1.08	2.42 (inactive)	-0.125	0.386	-0.248	-0.246	-0.752	0.741
CCOC(=O)C[C@H]1[C@H](OC(=O)Cc2ccc3c(c2)OCO3)[C@@H](NC(=O)c2ccc(-c3ccccc3)cc2)c2cc(OCCCO)ccc2N1C(=O)c1ccc2ccccc2n1	-0.0119	-0.319	-0.486	-2.82 (inactive)	0.556	0.28	0.468	0.321	0.434	-0.0169
COCCOC(=O)N1C(=O)[C@@]2(c3cc(C#CC4(O)CCCCCC4)ccc31)[C@H](c1ccc(O)cc1)N1[C@H](c3ccccc3)[C@H](c3ccccc3)OC(=O)[C@H]1[C@@H]2C(=O)Nc1nc2ccccc2s1	0.483	1.17	0.784	-0.54 (inactive)	1.35	1.31	0.487	1.38	0.857	1.33
COc1ccc(CCN2C(=O)[C@@]3(Cc4ccccc42)c2ccccc2C(=O)N(Cc2ccccc2C(F)(F)F)[C@H]3c2ccc(CO)cc2)cc1	0.516	-0.19	-0.537	-0.856 (inactive)	0.167	0.441	0.0283	0.425	0.622	0.717
C=CCC(OC(C)=O)[C@@H]1[C@@H](N(Cc2ccc(-c3cccc(C(F)(F)F)c3)o2)C(=O)c2ccc(-c3ccccc3)cc2)c2cc(OCCCO)ccc2N1C(=O)c1ccc(-c2ccccc2)cc1 (stereo not given in full)	-0.285	0.31	0.543	0.196 (inactive)	0.269	-0.754	-0.327	0.104	-0.0545	1.32
CC(=O)NCCCC[C@@H]1NC(=O)[C@@H]2C[C@H](C(=O)NCCCCCCNC(=O)CS)[C@H](c3cccc(OCCO)c3)N2C1=O	1.76	-0.0828	0.466	-0.289 (inactive)	0.639	1.12	0.37	0.325	0.791	0.388
COc1ccc(C(O)C2C=CC3C(=O)N(C)C(=O)C3N2N2CCCCC2)c2ccccc12 (stereo not given)	1.17	0.65	0.947	1.28 (inactive)	0.956	1.29	0.344	1.24	-0.312	0.91
C=CCNC(=O)[C@@H]1[C@H]2C(=O)O[C@H](c3ccccc3)[C@H](c3ccccc3)N2[C@H](c2ccc(OCCO)cc2)[C@@]12C(=O)Nc1ccc(C#Cc3ccc(OC)cc3)cc12	1.28	0.707	0.792	-0.476 (inactive)	0.939	1.29	0.641	1.25	1.07	0.746
CCOC(=O)C1=CCC(c2ccccc2)N(S(=O)(=O)CC[Si](C)(C)C)C1 (stereo not given)	-0.285	-0.264	-0.534	0.191 (inactive)	-0.887	-0.157	-0.458	-0.736	-0.214	1.24
C=CCN1C(=O)[C@@]2(O[C@@H](CCO)[C@H]([Si](C)(C)c3ccc(OC)cc3)[C@H]2C)c2cc(NC(=O)c3ccc(OC)cc3)ccc21	0.45	-0.138	-0.46	-0.491 (inactive)	1.09	0.587	0.424	0.722	0.532	1.32
